Records with an inconclusive call do not appear. Active and inactive are the calls of the source. Unless noted, calls follow the shape of the dose curve; as a rule, active = well fitted curve in the direction sought with a large enough effect in the repeat runs; inconclusive = weak or mixed curves; inactive = no such curve, though single readings can be large; an effect the other way counts as inactive or inconclusive.
What was measured:
[1] = qHTS assay to identify small molecule HDAC inhibitors (AID 1259364); conditions: HCT-116 HDAC-Glo I/II luminescence, 2 h; series mostly up to 92.4 µM; also: top concentration of the series differs between compounds; nearly all actives have a fitted effect of over 45% in size
How it was run: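 Endogenous HDAC class I/II activity was measured in wild-type HCT-116 cells by HDAC-Glo luminescence after 2 h compound treatment.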

[2] = qHTS assay to identify small molecule HDAC inhibitors - cell viability counter screen (AID 1259365); conditions: HCT-116 viability, CellTiter-Glo ATP luminescence, 2 h; series mostly up to 92.4 µM; also: nearly all actives have a fitted effect of over 50% in size; also: potency is read from the fitted curve at half-maximal effect
How it was run: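 Wild-type HCT-116 cells, 1,500/well, cultured overnight, then compound-treated 2 h at 37 C. Viability measured as ATP luminescence with CellTiter-Glo after 30 min at room temperature.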

[3] = qHTS assay to identify small molecule antagonists of the sonic hedgehog signaling (Shh) pathway - cell viability counter screen (AID 1259367); conditions: NIH/3T3 Gli1-Luc viability, CellTiter-Fluor, 24 h; series mostly up to 92.4 µM; also: nearly all actives have a fitted effect of over 55% in size; also: potency is read from the fitted curve at half-maximal effect
How it was run: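 Cells: 3T3 Gli1-Luc, 2,000/well, 4 hr pre-incubation. Compounds in DMSO, then conditioned medium. Incubation 24 hr, 37C, 5% CO2. CellTiter-Fluor at 23 hr, 1 hr, fluorescence.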

[4] = qHTS assay to identify small molecule agonists of the sonic hedgehog signaling (Shh) pathway (AID 1259368; calls by dose curve;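 also: NIH/3T3-derived 3T3Gli1-Luc cells carrying a stable Gli1-driven firefly luciferase reporter; nearly all actives have a fitted effect of over 15% in size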); conditions: NIH/3T3 Gli1-Luc reporter, luciferase, 24 h; series mostly up to 92.4 µM
How it was run: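 Luminescent signal was taken as a measure of Gli1-controlled luciferase expression in stably transfected NIH/3T3-derived cells that had been treated for 24 hr with compounds delivered in DMSO.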

[5] = qHTS assay to identify small molecule antagonists of the sonic hedgehog signaling (Shh) pathway (AID 1259369; calls by dose curve; also: nearly all actives have a fitted effect of over 45% in size; also: potency is read from the fitted curve at half-maximal effect); conditions: NIH/3T3 Gli1-Luc reporter, Shh antagonist, luminescence 24 h; series mostly up to 92.4 µM
How it was run: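 Screening used 3T3Gli1-Luc cells at 2,000 per well, compounds delivered in DMSO, and conditioned medium as agonist stimulus; plates incubated 24hr at 37 C and 5% CO2 before a 30min luciferase step.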

[6] = qHTS assay to identify small molecule agonists of the androgen receptor (AR) signaling pathway in the presence of an antagonist - cell viability counter screen (AID 1259379); conditions: MDA-kb2 viability, CellTiter-Fluor, 16 h; series mostly up to 92.4 µM; also: nearly all actives have a fitted effect of over 25% in size; also: potency is read from the fitted curve at half-maximal effect
How it was run: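 In MDA-kb2 cells (human breast carcinoma, MMTV-luciferase), compounds at 15 concentrations plus 3.0uM nilutamide; 16 hr, 37C, 0% CO2; CellTiter-Fluor fluorescence read for viability.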

[7] = qHTS assay to identify small molecule agonists of the estrogen receptor beta (ER-beta) signaling pathway - cell viability counter screen (AID 1259380); conditions: ER-beta-bla HEK293T viability, CellTiter-Glo luminescence, 16 h; series mostly up to 92.4 µM; also: nearly all actives have a fitted effect of over 30% in size; also: potency is read from the fitted curve at half-maximal effect
How it was run: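 Viability of ER-beta-UAS-bla HEK293T cells was determined by CellTiter-Glo luminescence following 16 hr treatment with test compounds at 37C.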

[8] = molecular target: Androgen receptor (Homo sapiens) (UniProt P10275); assay: qHTS assay to identify small molecule agonists of the androgen receptor (AR) signaling pathway in the presence of an antagonist (AID 1259381; calls by dose curve; also: nearly all actives have a fitted effect of over 15% in size); conditions: MDA-kb2 MMTV-luciferase, AR agonist + nilutamide, 16 h; series mostly up to 92.4 µM
Androgen receptor (Homo sapiens), sequence (P10275 whole entry, looked up): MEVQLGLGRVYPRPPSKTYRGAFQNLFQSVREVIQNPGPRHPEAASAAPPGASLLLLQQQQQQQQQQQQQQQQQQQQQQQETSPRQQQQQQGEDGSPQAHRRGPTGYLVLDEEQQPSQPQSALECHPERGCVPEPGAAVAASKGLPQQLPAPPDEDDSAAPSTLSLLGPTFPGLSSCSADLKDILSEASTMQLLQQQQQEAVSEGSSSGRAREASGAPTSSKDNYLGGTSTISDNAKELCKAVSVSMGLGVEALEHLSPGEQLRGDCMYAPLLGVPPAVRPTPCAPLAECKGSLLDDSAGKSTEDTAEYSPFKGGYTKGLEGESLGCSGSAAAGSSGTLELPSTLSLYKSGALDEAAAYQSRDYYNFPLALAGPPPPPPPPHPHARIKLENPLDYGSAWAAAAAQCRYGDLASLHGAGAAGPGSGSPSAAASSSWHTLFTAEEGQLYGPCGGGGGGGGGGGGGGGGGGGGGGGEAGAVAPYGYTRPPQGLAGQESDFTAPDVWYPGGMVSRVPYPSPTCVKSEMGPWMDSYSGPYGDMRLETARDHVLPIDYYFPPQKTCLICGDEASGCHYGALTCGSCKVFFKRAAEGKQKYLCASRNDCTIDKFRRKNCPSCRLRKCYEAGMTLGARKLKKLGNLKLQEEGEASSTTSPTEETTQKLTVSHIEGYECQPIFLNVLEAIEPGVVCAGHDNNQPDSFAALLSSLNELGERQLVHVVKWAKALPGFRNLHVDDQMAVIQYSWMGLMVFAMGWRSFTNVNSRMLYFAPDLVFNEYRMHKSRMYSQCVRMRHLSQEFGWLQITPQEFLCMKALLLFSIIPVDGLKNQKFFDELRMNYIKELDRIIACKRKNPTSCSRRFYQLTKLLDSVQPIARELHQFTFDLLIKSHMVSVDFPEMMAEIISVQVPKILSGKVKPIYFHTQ
How it was run: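 Here, 15-concentration compound series were pin-transferred onto MDA-kb2 MMTV-luciferase cells already dosed with nilutamide (3.0uM final). After 16hr at 37C, ONE-Glo was added and luminescence read 30min later at room temperature.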

[9] = qHTS assay to identify small molecule antagonists of the estrogen receptor beta (ER-beta) signaling pathway - cell viability counter screen (AID 1259382); conditions: ER-beta-UAS-bla HEK293T viability, CellTiter-Glo luminescence, 16 h; series mostly up to 92.4 µM; also: nearly all actives have a fitted effect of over 55% in size; also: potency is read from the fitted curve at half-maximal effect
How it was run: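 Tox21 10K library tested in qHTS format on ER-beta-bla HEK293T cells stimulated with 1nM E2; 16 hr treatment at 37C. Same-well CellTiter-Glo luminescence served as the cell viability measure.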

[10] = qHTS assay to identify small molecule agonists or antagonists of the thyroid stimulating hormone receptor (TSHR) signaling pathway - wild type cell line counter screen (AID 1259384; calls by dose curve); conditions: HEK293 wild type, cAMP HTRF counter-screen, active compounds read high; series mostly up to 92.4 µM
How it was run: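 Counter screen in untransfected Hek293: compounds (15-point titration, triplicate) plus phosphodiesterase inhibitor Ro20-1724 added after 18 h plating; 30 min RT. Intracellular cAMP via competitive d2/cryptate immunoassay, 1 h incubation.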

[11] = qHTS assay to identify small molecule agonists of the estrogen receptor alpha (ER-alpha) signaling pathway in the presence of an antagonist - cell viability counter screen (AID 1259386); conditions: VM7Luc4E2 viability, CellTiter-Fluor fluorescence, 22 h; series mostly up to 92.4 µM;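 also: cells exposed to compounds for 22 h at 37 °C before the viability read; nearly all actives have a fitted effect of over 30% in size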; also: potency is read from the fitted curve at half-maximal effect
How it was run: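 Fluorescent CellTiter-Fluor viability signal from VM7Luc4E2 cells, with the reagent added during the final hour of a 22hr compound exposure at 37C in the presence of 10.0nM ICI-182,780.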

[12] = molecular target: Progesterone receptor (Homo sapiens) (UniProt P06401); assay: qHTS assay to identify small molecule agonists of the progesterone receptor (PR) signaling pathway (AID 1346784; calls by dose curve; also: nearly all actives have a fitted effect of over 30% in size); conditions: PR-UAS-bla HEK293T, beta-lactamase FRET ratio, 16 h; series mostly up to 92.4 µM
Progesterone receptor (Homo sapiens), sequence (P06401 whole entry, looked up): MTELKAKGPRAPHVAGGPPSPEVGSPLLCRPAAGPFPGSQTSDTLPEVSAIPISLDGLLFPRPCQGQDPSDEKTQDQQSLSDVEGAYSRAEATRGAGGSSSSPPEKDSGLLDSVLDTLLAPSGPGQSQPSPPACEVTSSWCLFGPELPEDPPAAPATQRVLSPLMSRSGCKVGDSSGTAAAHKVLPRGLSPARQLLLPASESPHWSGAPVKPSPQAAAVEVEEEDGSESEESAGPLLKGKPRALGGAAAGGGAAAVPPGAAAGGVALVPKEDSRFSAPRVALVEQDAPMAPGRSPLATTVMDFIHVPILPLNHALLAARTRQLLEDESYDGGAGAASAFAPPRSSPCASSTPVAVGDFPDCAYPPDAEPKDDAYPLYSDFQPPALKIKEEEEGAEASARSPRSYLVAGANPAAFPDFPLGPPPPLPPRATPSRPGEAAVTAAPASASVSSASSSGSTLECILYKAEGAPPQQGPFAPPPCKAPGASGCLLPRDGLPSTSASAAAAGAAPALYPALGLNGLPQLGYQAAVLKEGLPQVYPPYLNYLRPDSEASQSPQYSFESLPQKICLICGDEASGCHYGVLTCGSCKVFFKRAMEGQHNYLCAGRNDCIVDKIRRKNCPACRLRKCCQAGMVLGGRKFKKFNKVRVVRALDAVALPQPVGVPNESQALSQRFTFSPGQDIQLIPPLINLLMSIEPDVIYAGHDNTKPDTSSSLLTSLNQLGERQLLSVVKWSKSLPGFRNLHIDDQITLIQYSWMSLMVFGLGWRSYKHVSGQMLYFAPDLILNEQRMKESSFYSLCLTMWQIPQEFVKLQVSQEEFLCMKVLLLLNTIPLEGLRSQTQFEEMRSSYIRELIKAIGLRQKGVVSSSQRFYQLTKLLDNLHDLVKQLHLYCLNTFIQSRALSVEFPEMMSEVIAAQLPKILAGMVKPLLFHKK
How it was run: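 PR-UAS-bla HEK 293T cells (beta-lactamase reporter under UAS) in 2% charcoal-stripped FBS, dosed with 23 nL compound after 6 hr, incubated 16hr at 37C. LiveBLAzer B/G FRET substrate added, fluorescence read after 2 hours.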

[13] = molecular target: Progesterone receptor (Homo sapiens) (UniProt P06401); assay: qHTS assay to identify small molecule antagonists of the progesterone receptor (PR) signaling pathway (AID 1346795; active = well fitted inhibition curve with a large enough effect in the signal ratio in the repeat runs, not every such curve was filed as active; the % refers to the signal ratio); conditions: PR-UAS-bla HEK293T, beta-lactamase FRET ratio, 16 h; series mostly up to 92.4 µM
How it was run: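 PR-UAS-bla HEK293T cells with beta-lactamase reporter under UAS control, in 2% charcoal-stripped FBS, treated with compounds plus 1 nM promegestone (R5020, final) for 16 hr at 37C. Read-out: FRET beta-lactamase substrate fluorescence after 2 hr at room temperature.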

[14] = qHTS assay to identify small molecule agonists of the sonic hedgehog signaling (Shh) pathway - cell viability counter screen (AID 1259366); conditions: NIH/3T3 Gli1-Luc viability, CellTiter-Fluor, 24 h; series mostly up to 92.4 µM; also: nearly all actives have a fitted effect of over 50% in size; also: potency is read from the fitted curve at half-maximal effect
How it was run: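 NIH/3T3-derived Gli1-Luc reporter cells, 2,000 per well, received compound after 4 h and were treated about 23 h at 37C. Viability measured in the same wells by CellTiter-Fluor fluorescence after 1 h.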

[15] = molecular target: Thyrotropin receptor (Homo sapiens) (UniProt P16473); assay: qHTS assay to identify small molecule antagonists of the thyroid stimulating hormone receptor (TSHR) signaling pathway (AID 1259385; calls by dose curve; also: nearly all actives have a fitted effect of over 20% in size; also: potency is read from the fitted curve at half-maximal effect); conditions: TSHR-HEK293 cAMP HTRF, TSH-stimulated antagonist mode; series mostly up to 92.4 µM
Thyrotropin receptor (Homo sapiens), sequence (P16473 whole entry, looked up): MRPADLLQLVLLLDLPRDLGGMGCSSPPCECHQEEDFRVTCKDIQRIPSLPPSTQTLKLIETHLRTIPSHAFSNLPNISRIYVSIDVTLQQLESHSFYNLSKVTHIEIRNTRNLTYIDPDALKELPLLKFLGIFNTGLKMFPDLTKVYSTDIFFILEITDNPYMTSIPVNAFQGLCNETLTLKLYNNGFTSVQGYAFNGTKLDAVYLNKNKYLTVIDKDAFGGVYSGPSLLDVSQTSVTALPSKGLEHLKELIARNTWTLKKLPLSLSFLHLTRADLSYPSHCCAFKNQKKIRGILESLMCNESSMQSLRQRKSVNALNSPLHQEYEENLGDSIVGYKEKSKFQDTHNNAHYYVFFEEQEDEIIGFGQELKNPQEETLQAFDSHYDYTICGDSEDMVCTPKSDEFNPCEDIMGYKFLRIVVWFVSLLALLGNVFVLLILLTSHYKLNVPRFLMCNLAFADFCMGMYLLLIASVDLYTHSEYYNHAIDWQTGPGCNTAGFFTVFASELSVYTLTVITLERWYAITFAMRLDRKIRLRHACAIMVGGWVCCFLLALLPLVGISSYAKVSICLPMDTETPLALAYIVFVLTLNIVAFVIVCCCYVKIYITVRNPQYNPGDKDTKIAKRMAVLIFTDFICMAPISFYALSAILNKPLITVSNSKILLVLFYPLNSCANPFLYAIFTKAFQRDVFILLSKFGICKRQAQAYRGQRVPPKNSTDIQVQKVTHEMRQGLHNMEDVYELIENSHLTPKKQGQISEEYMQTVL
How it was run: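 Antagonist mode: compound-treated TSHR-expressing HEK293 cells were stimulated with 1.5 ng/mL TSH (final) in presence of Ro20-1724 for 30 min at RT. HTRF cAMP detection after 1 h; each compound tested at 15 concentrations, triplicate.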

[16] = molecular target: Estrogen receptor (Homo sapiens) (UniProt P03372); assay: qHTS assay to identify small molecule agonists of the estrogen receptor alpha (ER-alpha) signaling pathway in the presence of an antagonist (AID 1259383; calls by dose curve; also: top concentration of the series differs between compounds; nearly all actives have a fitted effect of over 15% in size); conditions: VM7Luc4E2 cells, ERE-luciferase, +ICI-182,780, 22 h; series mostly up to 92.4 µM
Estrogen receptor (Homo sapiens), sequence (P03372 whole entry, looked up): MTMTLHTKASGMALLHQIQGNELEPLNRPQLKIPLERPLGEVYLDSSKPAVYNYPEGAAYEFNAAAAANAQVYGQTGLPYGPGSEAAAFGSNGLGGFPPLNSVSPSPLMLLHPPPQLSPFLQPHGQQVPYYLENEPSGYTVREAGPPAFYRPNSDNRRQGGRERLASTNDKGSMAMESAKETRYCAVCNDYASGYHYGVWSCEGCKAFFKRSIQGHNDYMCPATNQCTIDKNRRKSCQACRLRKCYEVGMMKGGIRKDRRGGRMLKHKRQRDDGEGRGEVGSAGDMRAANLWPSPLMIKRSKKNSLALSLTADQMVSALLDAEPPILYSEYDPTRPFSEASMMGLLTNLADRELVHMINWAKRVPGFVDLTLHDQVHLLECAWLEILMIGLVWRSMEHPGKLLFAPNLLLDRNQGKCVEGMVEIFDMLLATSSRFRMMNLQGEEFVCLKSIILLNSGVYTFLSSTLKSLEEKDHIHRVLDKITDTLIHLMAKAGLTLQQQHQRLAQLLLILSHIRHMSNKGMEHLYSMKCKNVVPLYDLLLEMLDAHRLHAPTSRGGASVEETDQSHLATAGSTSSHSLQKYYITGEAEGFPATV
How it was run: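 In VM7Luc4E2 cells, 4,000 per well, compounds at 15 concentrations were co-incubated 22hr at 37C with 10.0nM final ICI-182,780. Luminescence from the stably transfected 4×ERE-luciferase reporter was recorded 30min after ONE-Glo addition.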

[17] = molecular target: Estrogen receptor beta (Homo sapiens) (UniProt Q92731); assay: qHTS assay to identify small molecule agonists of the estrogen receptor beta (ER-beta) signaling pathway (AID 1259377; active = well fitted activation curve with a large enough effect in the signal ratio in the repeat runs, not every such curve was filed as active; the % refers to the signal ratio); conditions: ER-beta-UAS-bla HEK293T, beta-lactamase FRET ratio, 16 h; series mostly up to 92.4 µM
Estrogen receptor beta (Homo sapiens), sequence (Q92731 whole entry, looked up): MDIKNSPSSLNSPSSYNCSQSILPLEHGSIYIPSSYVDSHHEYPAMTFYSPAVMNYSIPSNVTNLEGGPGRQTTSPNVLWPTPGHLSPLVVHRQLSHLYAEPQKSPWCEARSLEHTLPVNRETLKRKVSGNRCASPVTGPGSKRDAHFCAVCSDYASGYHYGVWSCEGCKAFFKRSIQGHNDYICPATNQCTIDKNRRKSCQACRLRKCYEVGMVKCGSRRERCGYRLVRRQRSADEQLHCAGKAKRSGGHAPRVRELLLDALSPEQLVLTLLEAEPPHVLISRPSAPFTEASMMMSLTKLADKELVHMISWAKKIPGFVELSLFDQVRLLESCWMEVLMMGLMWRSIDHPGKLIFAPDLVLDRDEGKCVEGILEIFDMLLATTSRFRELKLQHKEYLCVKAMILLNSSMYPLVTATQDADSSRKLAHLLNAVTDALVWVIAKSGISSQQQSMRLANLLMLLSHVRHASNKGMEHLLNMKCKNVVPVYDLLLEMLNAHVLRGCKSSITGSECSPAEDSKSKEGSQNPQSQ
How it was run: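 ER-beta-UAS-bla HEK293T cells in medium with 2% charcoal-stripped FBS were exposed to compounds for 16 h at 37C. Beta-lactamase reporter activity was read as fluorescence after 2 h with LiveBLAzer B/G FRET substrate at room temperature.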

[18] = molecular target: Estrogen receptor beta (Homo sapiens) (UniProt Q92731); assay: qHTS assay to identify small molecule antagonists of the estrogen receptor beta (ER-beta) signaling pathway (AID 1259378; active = well fitted inhibition curve with a large enough effect in the signal ratio in the repeat runs, not every such curve was filed as active; the % refers to the signal ratio); conditions: ER-beta-UAS-bla HEK293T, beta-lactamase FRET ratio, 16 h; series mostly up to 92.4 µM
How it was run: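 Antagonist mode: compounds added to beta-lactamase reporter HEK293T ER-beta-UAS cells stimulated with E2 (1nM final), 16 hr at 37C. LiveBLAzer B/G FRET substrate, 2 hours room temperature, fluorescence read-out.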

Measured: Potency

Cc1c(C(=O)O)cccc1[N+](=O)[O-]
active: [3] 55.4 µM | [5] 19.6 µM
not listed: [14] | [15] | [16] | [17] | [18]
inactive: all other assays above

C=CCCCCCCC=C
active: [5] 30.7 µM
inactive: [1] | [2] | [4] | [6] | [7] | [9] | [11] | [12]

CC(C)(C)CC(C)(C)c1ccccc1O
inactive: [1] | [4] | [6] | [10] | [15]
active: [14] 54.8 µM | [3] 48.8 µM | [5] 27.4 µM | [7] 43.5 µM

CCCOc1sc(C(=O)N2CCC(c3cc(CN)ccc3F)CC2)c(C)c1Br
active: [2] 62.8 µM | [14] 22.3 µM | [3] 25 µM | [7] 28.1 µM | [9] 25 µM | [15] 56 µM
inactive: [4] | [5] | [8] | [16] | [10]

CCN(CC)c1ccc(N)cc1
inactive: [1] | [2] | [4] | [10]
active: [14] 35.3 µM | [5] 4.99 µM | [6] 19.9 µM | [11] 28.1 µM

Cc1ccc(CCn2c3c(c4cc(Cl)ccc42)CN(C)CC3)cn1
active: [7] 26.6 µM
not listed: [3] | [5] | [9] | [14] | [17] | [18]
inactive: all other assays above

CCCCCCCCCC(=O)N(C)C
not listed: [1] | [5] | [8] | [12] | [15] | [16]
inactive: all other assays above

[O]=[Zr]
not listed: [8] | [12] | [14] | [16] | [17] | [18]
inactive: all other assays above

CCCCCCOc1cc(C)c(O)c(C)c1C
active: [3] 61.9 µM | [5] 61.9 µM | [7] 55.1 µM | [15] 55.1 µM
inactive: [1] | [16] | [10]

CC1CCCNC1 (stereo unspecified)
active: [3] 42.4 µM | [5] 26.7 µM
not listed: [8] | [9] | [11] | [13] | [14] | [18]
inactive: all other assays above

CCC(C)c1cc([N+](=O)[O-])cc([N+](=O)[O-])c1OC(=O)OC(C)C (stereo unspecified)
inactive: [1] | [2] | [4] | [8] | [9] | [10] | [15]
active: [3] 68.6 µM | [5] 21.7 µM | [6] 61.1 µM | [11] 54.5 µM

From PubChem BioAssay (Tox21)
